Experiment [1] is described as follows: sensitizers of A549 cells to miR-34 induction, primary screen, imaging, A549 dox-inducible miR-34, nuclei and caspase counts (AID 1347080;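 active means compounds whose cell count with miR-34 switched on is under 0.7 times the count with it off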; further: test concentration not given here). Particulars: A549 miR-34 inducible, Hoechst nuclei count, 48 h.
A short description of experiment [2]: survival rescue of mitochondrial mutant cells in low glucose, primary screen, MELAS cybrids, Rieske KO mouse fibroblasts, CellTiter-Glo (AID 1508586;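 active means mean z-score across replicates of 1.96 or higher in either the MELAS or the Rieske mutant cell line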;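 further: test concentration not given here; z relative to plate mean and SD of compound and empty wells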). A general note: Cellular ATP, detected with luciferase, serves as a proxy for viable cell number.
A short description of experiment [3]: viability rescue of complex I mutant cybrids, primary screen, cell-based, galactose medium, ATP luminescence (AID 1645843).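 Further: positive z means more ATP and so rescue of galactose-driven cybrid death.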 Particulars: complex I mutant cybrid cells, 72 h, stronger effect = higher value.
[4] abbreviates: stronger effect = lower value, cell number ratio, induced over uninduced.
[5] abbreviates: measured here: relative caspase fold change +Dox/-Dox.
The mark [6] stands for this setting: measured here: total cells with miR-34 induction, stronger effect = lower value.
Where [7] appears, read: measured here: total cells without miR-34 induction.
The mark [8] stands for this setting: MELAS cybrid survival, CellTiter-Glo 48 h, stronger effect = higher value.
Where [9] appears, read: Rieske KO mouse fibroblast survival, CellTiter-Glo 72 h.

Activity calls are given as the source filed them.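 How the source made its calls, unless noted: active means z-score of at least 1.8 in each of two replicates, scored against plate mean and spread of sample wells; inactive means the rest.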

On to `c1nc(N2CCOCC2)c2[nH]cnc2n1`, for which the fold change in experiment [1] (setting [4]) is 0.913 (inactive); in experiment [1] (setting [5]), 0.416. Also, the cell count in experiment [1] (setting [6]) was determined as 8460; in experiment [1] (setting [7]) it was 9270. For the same molecule, the z-score was -0.198 (inactive) in experiment [2] (setting [8]), -0.176 in experiment [2] (setting [9]) and 1.15 (inactive) in experiment [3].
In the case of `CCOC(=O)c1c(C)n[nH]c1C`, the results for the fold change in experiment [1] (setting [4]) and in experiment [1] (setting [5]) were 0.871 (inactive) and 0.655, respectively. For the same molecule, the figures for the cell count in experiment [1] (setting [6]) and in experiment [1] (setting [7]) were 8840 and 10200, respectively. Further, the z-score in experiment [2] (setting [8]) is 0.691 (inactive); in experiment [2] (setting [9]) it was -0.58; in experiment [3], 0.425 (inactive).
Consider `Cc1cc(C(=O)Nc2ccc3c(c2)CC(=O)N3)c(C)o1`, for which the figures for the fold change in experiment [1] (setting [4]) and in experiment [1] (setting [5]) were 0.929 (inactive) and 1.42, respectively. The cell count was found to be 9120 in experiment [1] (setting [6]) and 9820 in experiment [1] (setting [7]). Moreover, the z-score in experiment [2] (setting [8]) was -0.11 (inactive); in experiment [2] (setting [9]), -0.503; in experiment [3], -0.465 (inactive).
Consider `Cc1nc(NC(=O)NCC2COc3ccccc3O2)nn1C(C)C` (stereo not given), for which the fold change is 0.958 (inactive) in experiment [1] (setting [4]) and 1.49 in experiment [1] (setting [5]). Further, the cell count in experiment [1] (setting [6]) turned out to be 8560; in experiment [1] (setting [7]), 8940. The z-score is -0.362 (inactive) in experiment [2] (setting [8]), 0.824 in experiment [2] (setting [9]) and 2.15 (active) in experiment [3].
For `Nc1ccc(CCC(=O)O)cc1`, the values for the fold change in experiment [1] (setting [4]) and in experiment [1] (setting [5]) were 0.96 (inactive) and 0.255, respectively. Besides, the cell count amounted to 9320 in experiment [1] (setting [6]) and 9710 in experiment [1] (setting [7]). In addition, the z-score in experiment [2] (setting [8]) was 0.558 (inactive); in experiment [2] (setting [9]), -0.0102; in experiment [3], 1.27 (inactive).
In the case of `CC1(C)CC(=O)c2sc(N3CCOCC3)nc2C1`, the fold change was 0.909 (inactive) in experiment [1] (setting [4]) and 0.788 in experiment [1] (setting [5]). The results for the cell count in experiment [1] (setting [6]) and in experiment [1] (setting [7]) were 8160 and 8970, respectively. In addition, the z-score was 0.786 (inactive) in experiment [2] (setting [8]), -0.0343 in experiment [2] (setting [9]) and 0.025 (inactive) in experiment [3].
`c1ccc2c(CCc3ccncc3)c[nH]c2c1`: the fold change in experiment [1] (setting [4]) was 0.863 (inactive); in experiment [1] (setting [5]) it was 0.826. The cell count in experiment [1] (setting [6]) was 7350; in experiment [1] (setting [7]), 8520. Also, the results for the z-score in experiment [2] (setting [8]), in experiment [2] (setting [9]) and in experiment [3] were 1.96 (inactive), -0.242 and -0.71 (inactive), respectively.
Take `Cc1csc2ncnc(-c3cccc4cccnc34)c12`: the values for the fold change in experiment [1] (setting [4]) and in experiment [1] (setting [5]) were 0.931 (inactive) and 0.756, respectively. The cell count is 8530 in experiment [1] (setting [6]) and 9170 in experiment [1] (setting [7]). Besides, the results for the z-score in experiment [2] (setting [8]), in experiment [2] (setting [9]) and in experiment [3] were -0.57 (inactive), -0.471 and -0.505 (inactive), respectively.
As for `COc1ccc(F)c(-c2cccc(N)n2)c1`, the fold change in experiment [1] (setting [4]) is 0.864 (inactive); in experiment [1] (setting [5]), 1.37. Further, the values for the cell count in experiment [1] (setting [6]) and in experiment [1] (setting [7]) were 8940 and 10300, respectively. Moreover, the z-score in experiment [2] (setting [8]) is -0.0723 (inactive); in experiment [2] (setting [9]), -0.237; in experiment [3], -0.555 (inactive).
`CN(C)C(=O)CN(C)C(=O)c1cccc(Nc2ncnc3c2cnn3C)c1`: the fold change in experiment [1] (setting [4]) is 0.866 (inactive); in experiment [1] (setting [5]) it was 1.54. Moreover, the cell count in experiment [1] (setting [6]) is 8650; in experiment [1] (setting [7]) it was 9990. Moreover, the z-score is 0.0352 (inactive) in experiment [2] (setting [8]), -0.276 in experiment [2] (setting [9]) and -0.525 (inactive) in experiment [3].
Regarding `CCc1cc(CN2CCN(C)C(CCO)C2)on1` (stereo not given), the fold change in experiment [1] (setting [4]) was 0.907 (inactive); in experiment [1] (setting [5]), 1.26. The cell count in experiment [1] (setting [6]) stood at 8690; in experiment [1] (setting [7]) it was 9580. Also, the values for the z-score in experiment [2] (setting [8]), in experiment [2] (setting [9]) and in experiment [3] were 0.702 (inactive), -0.294 and -0.59 (inactive), respectively.
As to `CCNc1ncc(-c2cc(C(=O)N(C)CCN(C)C)c3cc(F)ccc3n2)cn1`, the fold change in experiment [1] (setting [4]) is 0.912 (inactive); in experiment [1] (setting [5]), 2.18. For the same molecule, the cell count in experiment [1] (setting [6]) was found to be 8760; in experiment [1] (setting [7]), 9610. The figures for the z-score in experiment [2] (setting [8]), in experiment [2] (setting [9]) and in experiment [3] were -0.0763 (inactive), -0.44 and -0.56 (inactive), respectively.
`Cc1cc(-c2cccc(OC(C)C)c2)nc(N)n1`: the fold change in experiment [1] (setting [4]) was 0.871 (inactive); in experiment [1] (setting [5]) it was 1.62. Further, the cell count in experiment [1] (setting [6]) worked out at 7710; in experiment [1] (setting [7]), 8860. The z-score in experiment [2] (setting [8]) is -1.21 (inactive); in experiment [2] (setting [9]) it was 0.889; in experiment [3], -0.56 (inactive).
`Cn1c(=O)ccc2ccccc21`: the results for the fold change in experiment [1] (setting [4]) and in experiment [1] (setting [5]) were 0.892 (inactive) and 0.453, respectively. Besides, the cell count in experiment [1] (setting [6]) was determined as 8490; in experiment [1] (setting [7]), 9520. The z-score in experiment [2] (setting [8]) is -0.16 (inactive); in experiment [2] (setting [9]), 0.0614; in experiment [3], 0.32 (inactive).
Consider `COc1ccc(-c2oc3ncnc(NCCO)c3c2-c2ccc(OC)cc2)cc1`, for which the fold change in experiment [1] (setting [4]) is 0.89 (inactive); in experiment [1] (setting [5]), 0.844. For the same molecule, the cell count was 5740 in experiment [1] (setting [6]) and 6450 in experiment [1] (setting [7]). Besides, the values for the z-score in experiment [2] (setting [8]), in experiment [2] (setting [9]) and in experiment [3] were 1.03, 11.9 and -1.77 (inactive), respectively.
Take `O=C(O)CCc1c(C(=O)O)[nH]c2cc(Cl)cc(Cl)c12`: the fold change was 0.85 (inactive) in experiment [1] (setting [4]) and 0.683 in experiment [1] (setting [5]). Also, the cell count in experiment [1] (setting [6]) is 8390; in experiment [1] (setting [7]), 9880. The z-score in experiment [2] (setting [8]) was 0.688 (inactive); in experiment [2] (setting [9]), 0.122; in experiment [3], 0.585 (inactive).
On to `CCn1ncc2[nH]c(-c3cnn(C)c3-c3ccccc3)nc21`, for which the fold change in experiment [1] (setting [4]) is 0.88 (inactive); in experiment [1] (setting [5]) it was 1.89. Further, the cell count in experiment [1] (setting [6]) worked out at 8480; in experiment [1] (setting [7]), 9640. Besides, the figures for the z-score in experiment [2] (setting [8]), in experiment [2] (setting [9]) and in experiment [3] were -0.346 (inactive), -0.221 and -0.49 (inactive), respectively.
On to `O=C(NCC(c1ccccc1)c1ccccc1)Nc1nncs1`, for which the fold change was 0.844 (inactive) in experiment [1] (setting [4]) and 1.57 in experiment [1] (setting [5]). Also, the results for the cell count in experiment [1] (setting [6]) and in experiment [1] (setting [7]) were 7570 and 8970, respectively. Moreover, the z-score was -0.117 in experiment [2] (setting [8]), 3.64 in experiment [2] (setting [9]) and 1.59 (inactive) in experiment [3].
In the case of `O=c1[nH]cnc2sc3c(c12)CCCC3`, the fold change in experiment [1] (setting [4]) is 0.885 (inactive); in experiment [1] (setting [5]), 0.876. Moreover, the cell count in experiment [1] (setting [6]) worked out at 8460; in experiment [1] (setting [7]), 9560. The results for the z-score in experiment [2] (setting [8]), in experiment [2] (setting [9]) and in experiment [3] were -0.212 (inactive), 0.0845 and 0.635 (inactive), respectively.
For `CC(C)n1cc(-c2cc(C(=O)N(C)Cc3cccnc3)c3ccc(F)cc3n2)cn1`, the fold change in experiment [1] (setting [4]) is 0.916 (inactive); in experiment [1] (setting [5]), 1.28. The cell count in experiment [1] (setting [6]) turned out to be 9850; in experiment [1] (setting [7]), 10700. Also, the z-score in experiment [2] (setting [8]) was -0.603 (inactive); in experiment [2] (setting [9]), 1.43; in experiment [3], -0.355 (inactive).

For the origin of these results see PubChem BioAssay.
